Experimental data: PubChem BioAssay (NCI)
This is part of a sample that, as a whole, favours compounds with a hit. Of some 83,000 tested, about 20% had one in any assay.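 Each cell line was grown in a 96-well plate and treated with one concentration of compound for 48 hours. Values below 10 were considered active.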

What was measured:
Test in all cases: NCI-60 one-dose screen, 48 h (100 = growth as untreated, 0 = no growth, -100 = all killed)
Details in all cases: 10 µM unless noted
NCI-H23 lung = tested on: NCI-H23 lung
NCI-H226 lung = tested on: NCI-H226 lung
NCI-H322M lung = tested on: NCI-H322M lung
HOP-62 NSCLC = tested on: HOP-62 NSCLC
NCI-H460 lung = tested on: NCI-H460 lung
NCI-H522 lung = tested on: NCI-H522 lung
A549/ATCC NSCLC = tested on: A549/ATCC NSCLC
786-0 renal = tested on: 786-0 renal
DU-145 prostate = tested on: DU-145 prostate
K-562 leukemia = tested on: K-562 leukemia
MALME-3M melanoma = tested on: MALME-3M melanoma
MDA-MB-231 breast = tested on: MDA-MB-231 breast
RXF 393 renal = tested on: RXF 393 renal
SF-268 CNS = tested on: SF-268 CNS
SF-295 CNS = tested on: SF-295 CNS
SF-539 CNS = tested on: SF-539 CNS
UACC-257 melanoma = tested on: UACC-257 melanoma
M14 melanoma = tested on: M14 melanoma
HCT-15 colon = tested on: HCT-15 colon
COLO 205 colon = tested on: COLO 205 colon

Measured: growth

O=C(Nc1ccc(Cl)cc1Cl)Nc1ccc(-c2cccnc2)cc1N1CCC(CO)CC1
inactive: NCI-H23 lung 29% | NCI-H226 lung 55.4% | NCI-H322M lung 61.5% | HOP-62 NSCLC 42% | NCI-H460 lung 35.1% | NCI-H522 lung 53.4% | A549/ATCC NSCLC 27.2% | 786-0 renal 52.3% | DU-145 prostate 54.2% | K-562 leukemia 17.7% | MALME-3M melanoma 41.3% | MDA-MB-231 breast 13.6% | RXF 393 renal 49.5% | SF-268 CNS 48.4% | SF-295 CNS 81.6% | SF-539 CNS 30.9% | UACC-257 melanoma 47.8% | M14 melanoma 36% | HCT-15 colon 26.8%

O=C1Nc2ccc(F)cc2/C1=C/c1nc(-c2ccc(F)cc2)n2ccccc12
inactive: NCI-H23 lung 104% | NCI-H226 lung 110% | NCI-H322M lung 124% | HOP-62 NSCLC 96.4% | NCI-H460 lung 99.2% | NCI-H522 lung 108% | A549/ATCC NSCLC 104% | 786-0 renal 114% | DU-145 prostate 74.1% | K-562 leukemia 106% | MALME-3M melanoma 91.3% | MDA-MB-231 breast 80% | RXF 393 renal 108% | SF-268 CNS 81.3% | SF-295 CNS 92.1% | SF-539 CNS 104% | UACC-257 melanoma 104% | M14 melanoma 83.2% | HCT-15 colon 105%

Nc1nc(SCC2(CCl)COC2)c2[nH]cnc2n1
inactive: NCI-H23 lung 97.1% | NCI-H226 lung 100% | NCI-H322M lung 102% | HOP-62 NSCLC 89.7% | NCI-H460 lung 107% | NCI-H522 lung 80.2% | A549/ATCC NSCLC 97.8% | 786-0 renal 99.4% | DU-145 prostate 116% | K-562 leukemia 90.6% | MALME-3M melanoma 88.8% | MDA-MB-231 breast 104% | RXF 393 renal 113% | SF-268 CNS 98.5% | SF-295 CNS 110% | SF-539 CNS 99.6% | UACC-257 melanoma 99.1% | M14 melanoma 97% | HCT-15 colon 99.6%

S=C(c1ccccc1)N1CCN(c2cccc(Cl)c2)CC1
inactive: NCI-H23 lung 101% | NCI-H226 lung 99.3% | NCI-H322M lung 104% | HOP-62 NSCLC 102% | NCI-H460 lung 111% | NCI-H522 lung 87.5% | A549/ATCC NSCLC 87.8% | 786-0 renal 107% | COLO 205 colon 100% | K-562 leukemia 54.8% | MALME-3M melanoma 97.4% | MDA-MB-231 breast 105% | RXF 393 renal 108% | SF-295 CNS 82.9% | SF-539 CNS 105% | UACC-257 melanoma 103% | M14 melanoma 113% | HCT-15 colon 105%

C=C(C[C@@](O)(C(=O)Oc1ccccc1)C(=O)C1CCCCC1)c1ccccc1
inactive: NCI-H23 lung 103% | NCI-H226 lung 108% | NCI-H322M lung 112% | HOP-62 NSCLC 108% | NCI-H460 lung 107% | NCI-H522 lung 91.8% | A549/ATCC NSCLC 92.2% | 786-0 renal 98.9% | DU-145 prostate 110% | K-562 leukemia 107% | MALME-3M melanoma 101% | MDA-MB-231 breast 99.9% | RXF 393 renal 91.4% | SF-268 CNS 99.6% | SF-295 CNS 100% | SF-539 CNS 98.4% | UACC-257 melanoma 92.8% | M14 melanoma 106% | HCT-15 colon 109%

CCOC(=O)C(C(C)=O)c1nc2sc3cc(Cl)ccc3n2c(=N)c1C#N (centres undefined)
inactive: NCI-H23 lung 78.2% | NCI-H226 lung 43% | NCI-H322M lung 105% | HOP-62 NSCLC 102% | NCI-H460 lung 96.1% | NCI-H522 lung 95.2% | A549/ATCC NSCLC 90.7% | 786-0 renal 84.5% | DU-145 prostate 109% | K-562 leukemia 87.4% | MALME-3M melanoma 52.5% | MDA-MB-231 breast 62.4% | RXF 393 renal 50.8% | SF-268 CNS 64.6% | SF-295 CNS 74.7% | SF-539 CNS 99.9% | UACC-257 melanoma 72.6% | M14 melanoma 77.8% | HCT-15 colon 122%

CC(NC(=O)C(C)Oc1ccc(Cl)cc1Cl)C(=O)O (centres undefined)
inactive: NCI-H23 lung 91.9% | NCI-H226 lung 92.9% | NCI-H322M lung 122% | HOP-62 NSCLC 94.5% | NCI-H460 lung 101% | NCI-H522 lung 83.6% | A549/ATCC NSCLC 116% | 786-0 renal 97.6% | DU-145 prostate 108% | K-562 leukemia 135% | MALME-3M melanoma 98.6% | MDA-MB-231 breast 96.8% | RXF 393 renal 120% | SF-268 CNS 102% | SF-295 CNS 97.8% | SF-539 CNS 102% | UACC-257 melanoma 94.6% | HCT-15 colon 98.3%

Cc1cc(C)n2nc(SCC(=O)Nc3sc4c(c3C(N)=O)CCC4)nc2n1
inactive: NCI-H23 lung 101% | NCI-H226 lung 87.1% | NCI-H322M lung 99.7% | HOP-62 NSCLC 93.7% | NCI-H460 lung 116% | NCI-H522 lung 94% | A549/ATCC NSCLC 146% | 786-0 renal 96.4% | DU-145 prostate 101% | K-562 leukemia 119% | MALME-3M melanoma 106% | MDA-MB-231 breast 99.2% | RXF 393 renal 117% | SF-268 CNS 113% | SF-295 CNS 101% | SF-539 CNS 90.8% | M14 melanoma 102% | HCT-15 colon 108%
